The values below come from PubChem BioAssay (NCATS).

Assay [1] in a line: Primary qHTS for Huh7 cytotoxicity: counterscreen for inhibitors of MERS-S pseudotyped particle cell entry (AID 1479147). The settings on record: outcome: dose series up to 57.1 µM unless noted.
The nature of assay [2]: Primary qHTS for Vero E6 cytotoxicity: counterscreen for inhibitors of SARS-S pseudo-typed particle cell entry (AID 1479150). The settings on record: outcome: dose series up to 57.1 µM unless noted. (In general: In qHTS, concentration-response curves come from the screen itself.)
Assay [3] can be described thus: Cytotoxicity counterscreen for inhibitors of SARS-CoV-2 cell entry (AID 1645845). Further: nearly all actives have a fitted effect of over 50% in size. Further: potency means the concentration at half of the fitted maximal effect. The settings on record: outcome: dose series up to 57.1 µM unless noted. A digest of the protocol: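 Counterscreen run in the same HEK293-ACE2 line as the pseudotyped-particle entry assay, without particles. Viability after 48 h at 37 C was read as ATP luminescence, scaled between cell-containing and cell-free wells.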
(In general: The purpose of a counterscreen is to sort out artefacts and off-target activity.)

Assay [4] in a line: Primary qHTS to identify inhibitors of SARS-CoV-2 cell entry (AID 1645846). Further: nearly all actives have a fitted effect of over 45% in size. Further: potency means the concentration at half of the fitted maximal effect. The settings on record: SARS-CoV-2 pseudovirus cell entry assay, luminescence; activity change, negative = inhibition: at 57.1 µM (top of the series) unless noted. The procedure, abridged:
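Inhibition of spike-mediated entry was scored in human ACE2-transfected Expi293F cells. Particles were MLV-pseudotyped with Wuhan-Hu-1 S carrying a 19-aa C-terminal deletion; signal was luciferase after two days, scaled between spike PP and fusion-protein-free PP.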

Assay [5] can be described thus: VSVG counterscreen qHTS to identify inhibitors of SARS-CoV-2 cell entry (AID 1645847). Further: potency means the concentration at half of the fitted maximal effect; nearly all actives have a fitted effect of over 65% in size. The procedure, abridged:
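Luminescence from a luciferase reporter, normalised to bald particle and VSV-G pseudotyped particle wells, is the read-out. Cells are HEK293 expressing human ACE2, exposed to compound 1 h before a 48 h particle infection at 37 °C.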

Assay [6] can be described thus: Confirmatory qHTS to identify inhibitors of SARS-CoV-2 cell entry (AID 1645844). Further: potency means the concentration at half of the fitted maximal effect; nearly all actives have a fitted effect of over 45% in size. The procedure, abridged: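 HEK293-ACE2, overnight seeding; cpd 1 h, 37C/5% CO2; + SARS-CoV-2-S MLV PP (Wuhan-Hu-1, ΔC19); 48 h; Bright-Glo luminescence. Data normalised to S PP and bald PP wells.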
The nature of assay [7]: Primary qHTS for inhibitors of MERS-S pseudo-typed particle cell entry (AID 1479149). Further: nearly all actives have a fitted effect of over 60% in size. Further: potency means the concentration at half of the fitted maximal effect. On activity change, negative = inhibition: on the % scale 0 is the no-effect control and ±100 the full control effect. The following applies: outcome: dose series up to 57.1 µM unless noted.

Records with an inconclusive call do not appear. Activity calls are given as the source filed them. The call rests on the fitted dose curve.

Turning to `CC(C)(C)NCC(O)COc1ccccc1C1CCCC1` (configuration not stated), the Potency result in assay [1], in assay [2] and in assay [3] was “inactive” in each case. For the same compound, the values for the Potency in assay [4] and in assay [5] were 10 µM (active) and 12.1 µM (active), respectively.
On to `Cc1cc(-n2c(=O)[nH]c(=O)n(C)c2=O)ccc1Oc1ccc(SC(F)(F)F)cc1`, for which the Potency result in assay [1], in assay [2] and in assay [3] was “inactive” each time.
For the compound `COC(=O)N[C@H](C(=O)N1CCC[C@H]1c1ncc(-c2ccc(-c3ccc(-c4cnc([C@@H]5CCCN5C(=O)[C@@H](NC(=O)OC)C(C)C)[nH]4)cc3)cc2)[nH]1)C(C)C`, the Potency result in assay [1] and in assay [2] was “inactive” throughout. For the same compound, the Potency in assay [3] was 39.8 µM (active); in assay [5] it was 1.71 µM (active).
Consider `Cc1ccc(C2(O)CCN(CCCC(=O)c3ccc(F)cc3)CC2)cc1`, for which the Potency result in assay [1], in assay [2] and in assay [3] was “inactive” each time.
With `CCCCCCC(COC(=O)c1cccnc1)(COC(=O)c1cccnc1)COC(=O)c1cccnc1`, the Potency result in assay [1], in assay [2] and in assay [3] was “inactive” in each case. The activity change, negative = inhibition in assay [4] is -17.5%.
For `CCN1CCN(Cc2ccc(Nc3ncc(F)c(-c4cc(F)c5nc(C)n(C(C)C)c5c4)n3)nc2)CC1`, the Potency entry in assay [1], in assay [2] and in assay [3] was “inactive” each time. The values for the Potency in assay [6], in assay [4] and in assay [5] were 5.41 µM (active), 10 µM (active) and 6.81 µM (active), respectively.
Regarding `CC(CN1c2ccccc2Sc2cccnc21)N(C)C` (configuration not stated), the Potency result in assay [1], in assay [2] and in assay [3] was “inactive” in each case. The Potency in assay [6] and in assay [5] was 24.1 µM (active) each time.
For `CC(CC(c1ccccc1)c1ccccc1)NC(C)(C)C` (configuration not stated), the Potency result in assay [1], in assay [2] and in assay [3] was “inactive” in each case.
Take `CCCCCCCCCC(=O)NO`: the Potency entry in assay [1], in assay [2] and in assay [3] was “inactive” throughout.
Turning to `CCN1CCC(=C2c3ccccc3CCc3ccccc32)C1C` (configuration not stated), the Potency result in assay [1], in assay [2] and in assay [3] was “inactive” throughout.
Regarding `O=C1CSC2(CCN(CCCN3c4ccccc4Sc4ccc(Cl)cc43)CC2)N1`, the Potency entry in assay [1] and in assay [2] was “inactive” in each case. Also, the Potency in assay [4] is 25.1 µM (active).
In the case of `C=CC[C@@H]1/C=C(\C)C[C@H](C)C[C@H](OC)[C@H]2O[C@@](O)(C(=O)C(=O)N3CCCC[C@H]3C(=O)O[C@H](/C(C)=C/[C@@H]3CC[C@@H](O)[C@H](OC)C3)[C@H](C)[C@@H](O)CC1=O)[C@H](C)C[C@@H]2OC`, the Potency entry in assay [1], in assay [2], in assay [3] and in assay [4] was “inactive” in each case.
Regarding `OC[C@H]1NC[C@H](O)[C@@H](O)[C@@H]1O`, the Potency entry in assay [1], in assay [2] and in assay [3] was “inactive” throughout.
Take `[2H]C([2H])([2H])C(O)([C@@H](C)/C=C/[C@@H](C)[C@H]1CC[C@H]2/C(=C/C=C3C[C@@H](O)C[C@H](O)C3)CCC[C@]12C)C([2H])([2H])[2H]`: the Potency entry in assay [1], in assay [2] and in assay [3] was “inactive” each time. Moreover, the Potency in assay [6] is 6.81 µM (active); in assay [5], 3.83 µM (active). Besides, the activity change, negative = inhibition in assay [4] is -60.1%.
For `CC(=O)c1ccc2c(c1)N(CCCN1CCN(CCO)CC1)c1ccccc1S2`, the Potency entry in assay [1] and in assay [2] was “inactive” each time. The activity change, negative = inhibition in assay [4] is -25.7%.
Consider `CO[C@H]1/C=C\O[C@@]2(C)Oc3c(C)c(O)c4c(O)c(c5c(c4c3C2=O)=NC2(CCN(CC(C)C)CC2)N=5)NC(=O)/C(C)=C\C=C/[C@H](C)[C@H](O)[C@@H](C)[C@@H](O)[C@@H](C)[C@H](OC(C)=O)[C@@H]1C`, for which the Potency entry in assay [1], in assay [2] and in assay [3] was “inactive” each time. In addition, the activity change, negative = inhibition in assay [4] was -26.3%.
For `Cc1cncc(CN2CCC(=C3c4ccc(Cl)cc4CCc4cccnc43)CC2)c1`, the Potency entry in assay [1], in assay [2] and in assay [3] was “inactive” each time. The Potency in assay [6] is 0.607 µM (active); in assay [4] it was 12.6 µM (active); in assay [5] it was 27.1 µM (active).
For the compound `CC(C)[C@H]1C(=O)N[C@@H](CCCN=C(N)N)C(=O)NCC(=O)N[C@@H](CC(=O)O)C(=O)N[C@H](Cc2ccccc2)C(=O)N1C`, the Potency entry in assay [1], in assay [2] and in assay [3] was “inactive” each time. Further, the activity change, negative = inhibition in assay [4] was -11.5% [at 27.1 µM].
On to `CCCCCCCC(=O)CC[C@@H]1[C@@H](C/C=C\CCCC(=O)OC(C)C)[C@@H](O)C[C@H]1O`, for which the Potency result in assay [1] and in assay [2] was “inactive” throughout. Also, the Potency in assay [4] is 25.1 µM (active).
`O=C(CCCN1CCC(C(=O)c2ccc(F)cc2)CC1)c1ccc(F)cc1`: the Potency entry in assay [1], in assay [2] and in assay [3] was “inactive” in each case.
In the case of `COc1cc2c(cc1OC)[C@H]1C[C@@H](OC(=O)[C@@H](N)C(C)C)[C@H](CC(C)C)CN1CC2`, the Potency result in assay [1], in assay [2] and in assay [3] was “inactive” each time.
In the case of `CC(=O)O[C@]1(C(C)=O)CC[C@H]2[C@@H]3C=C(C)C4=CC(=O)CC[C@@H]4[C@H]3CC[C@@]21C`, the Potency result in assay [1], in assay [2] and in assay [3] was “inactive” each time. The activity change, negative = inhibition in assay [4] was -20%.
Regarding `CC(C)C[C@H]1C(=O)N2CCC[C@H]2[C@]2(O)O[C@](NC(=O)[C@@H]3C=C4c5cccc6[nH]c(Br)c(c56)CC4N(C)C3)(C(C)C)C(=O)N12` (some centres not stated), the Potency entry in assay [1], in assay [2] and in assay [3] was “inactive” throughout. For the same compound, the Potency in assay [4] was 22.4 µM (active).
In the case of `CC[C@@H](C(=O)[C@@H](C)[C@@H](O)[C@H](C)CCc1ccc(C)c(O)c1C(=O)O)[C@H]1O[C@](CC)([C@H]2CC[C@](O)(CC)[C@H](C)O2)C[C@@H]1C`, the Potency entry in assay [1] and in assay [2] was “inactive” throughout. Besides, the Potency in assay [4] was 5.01 µM (active).
Regarding `O=C1[C@@H]2[C@H]3CC[C@H](C3)[C@@H]2C(=O)N1C[C@@H]1CCCC[C@H]1CN1CCN(c2nsc3ccccc23)CC1`, the Potency result in assay [1] and in assay [2] was “inactive” throughout. Moreover, the results for the Potency in assay [6], in assay [4] and in assay [5] were 12.1 µM (active), 31.6 µM (active) and 3.04 µM (active), respectively.
As to `CC(Cc1ccc(O)c(O)c1)C(C)Cc1ccc(O)c(O)c1` (configuration not stated), the Potency result in assay [1], in assay [2] and in assay [3] was “inactive” each time. Besides, the Potency in assay [5] is 27.1 µM (active).
For `Clc1cc(Cl)c(OCC#CI)cc1Cl`, in assay [7], the Potency result was “inactive”.
Take `CCC1OC(=O)C(C)C(OC2CC(C)(OC)C(O)C(C)O2)C(C)C(OC2OC(C)CC(N(C)C)C2O)C(C)(O)CC(C)C2NC(COCCOC)OC(C2C)C1(C)O` (configuration not stated): the Potency result in assay [7], in assay [2] and in assay [3] was “inactive” in each case.
On to `NC(=O)c1cccc2cn(-c3ccc(C4CCCNC4)cc3)nc12` (configuration not stated), for which the Potency in assay [7] was 25.1 µM (active). Besides, the Potency result in assay [2] is “inactive”.
